Inconclusive results are not listed. Entries that show only a call come without a potency. Calls of active or inactive are those of the source. Calls follow the shape of the dose curve; as a rule, active = well fitted inhibition curve with a large enough effect; inconclusive = small, poorly fitted or top-dose-only effect; inactive = no such curve, though single readings can be large or run the other way.
Columns and labels:
[1] = system: Zika virus NS2B-NS3 protease (unlinked complex); test: Primary screen GU Rhodamine qHTS for Zika virus inhibitors: Unlinked NS2B-NS3 protease assay (AID 1347159); also: nearly all actives have a fitted effect of over 60% in size
Procedure, shortened: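 Noncovalent NS2B hydrophilic domain/NS3 protease complex (25 nM final) in 10 mM Tris-HCl pH 8.0, 0.01% Tween 20, preincubated 15 min with compounds (up to 114 microM), then 1.5 microM Rhodamine110 substrate. Fluorescence change over 15 min fitted to 4-parameter Hill.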

[2] = system: Zika virus NS2B-NS3 protease (linked construct); test: Primary screen NINDS Rhodamine qHTS for Zika virus inhibitors (AID 1347160); also: nearly all actives have a fitted effect of over 55% in size
Procedure, shortened: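 Purified NS2B-NS3 protease with the NS2B hydrophilic domain joined by a flexible linker (25 nM) in 10 mM Tris-HCl pH 8.0, 0.01% Tween 20, preincubated 15 min at RT with compound; Rhodamine110 peptide substrate 1.5 µM; fluorescence change over 15 min; 4-parameter Hill fit.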

[3] = Confirmatory screen NINDS Rhodamine qHTS for Zika virus inhibitors (AID 1347161);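 also: purified Zika NS2B-NS3 protease with linked NS2B cofactor domain and Rhodamine110 peptide substrate; series mostly up to about 110 µM; nearly all actives have a fitted effect of over 60% in size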
Procedure, shortened: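 Single-chain NS2B-NS3 protease, 25 nM, pH 8.0; compounds preincubated 15 min. Activity: Rhodamine110 release from 1.5 microM substrate over 15 min, room temperature, data fitted to 4-parameter Hill.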

Compound	Potency [1]	Potency [2]	Potency [3]
CC(CCC1(O)OC2CC3C4CCC5CC(O[C@@H]6O[C@H](CO)[C@@H](O)[C@H](O)[C@H]6O[C@@H]6O[C@@H](C)[C@H](O)[C@@H](O)[C@H]6O)C(O)CC5(C)C4CCC3(C)C2C1C)CO[C@@H]1O[C@H](CO)[C@@H](O)[C@H](O)[C@H]1O (stereo partly specified)	inactive	inactive	
COc1ccc(C(=O)C2CCN(CC(=O)N(Cc3nc4c(c(=O)[nH]3)COCC4)CC3CC3)CC2)cc1	inactive		inactive
C/C=C/C1=CC2=C(CO1)C(=O)C(C)(O)C(OC(=O)c1c(C)cc(OC)cc1O)C2 (stereo unspecified)			inactive
O=S(=O)(c1ccccc1)c1cnc2c(N3CCNCC3)cccc2c1			inactive

Source: PubChem BioAssay (NCATS)
